PubChem BioAssay (NCATS)
Results filed as inconclusive are left out. The source made the active and inactive calls. Unless noted, calls follow the shape of the dose curve; as a rule, active = well fitted curve in the direction sought with a large enough effect; inconclusive = small, poorly fitted or top-dose-only effect, or another doubt; inactive = no such curve, though single readings can be large; an effect the other way counts as inactive or inconclusive.

Key:
[1] = biological target: Lysosomal acid glucosylceramidase (Homo sapiens) (UniProt P04062); assay: Glucocerebrosidase-p2 (AID 348; in the data active = potency below about 10 µM; also: potency is read from the fitted curve at half-maximal effect); details: purified GBA, blue fluorogenic substrate, 40 min
Procedure, shortened: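 Compounds titrated from 0.6 nM upwards against 0.2 nM enzyme in pH 5.9 citric acid/KH2PO4, taurocholate, tween-20; blue fluorogenic substrate 80 uM, 40 min room temperature, stopped and read Ex 365/Em 440 for AC50.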

[2] = AP1 Signaling Pathway (AID 357; active = well fitted curve in either direction with a large enough effect, not every such curve was filed as active;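 also: ME-180 reporter cells stimulated with EGF at its EC50 level; % is scaled to controls: 0 for no effect and ±100 for the full control effect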); details: ME-180 AP-1-bla reporter, EGF-induced, beta-lactamase ratio, 5 h; at 7.69 µM (top of the series) unless noted
Procedure, shortened: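 AP-1-bla ME-180 cells, Opti-MEM + 0.5% dialyzed FBS, plated overnight 37 °C. Cpd titration + EC50 EGF, 5 h 37 °C. CCF4 2.5 h RT; ex 405, em 460/530 ratio → %activity, AC50.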

[3] = biological target: Cytochrome P450 1A2 (Homo sapiens) (UniProt P05177); assay: p450-cyp1a2 (AID 410; calls by dose curve; also: potency is read from the fitted curve at half-maximal effect); details: recombinant CYP1A2, luciferin-ME demethylation, luminescence; series mostly up to 57 µM
Procedure, shortened: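 20nM CYP1A2 with 100uM Luciferin-ME (at Km) in 100mM KPO4; compound preincubated 10 min, NADPH regeneration added, 60 min at room temperature. Luciferin quantified by luminescence after detection reagent; normalized to 57 uM furafylline.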

[4] = NFAT Signaling Pathway (AID 444; active = well fitted curve in either direction with a large enough effect, not every such curve was filed as active;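 also: carbachol stimulus at about its EC50 of 1 µM final; % is scaled to controls: 0 for no effect and ±100 for the full control effect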); details: Jurkat NFAT-bla M1, carbachol, beta-lactamase ratio, 5 h; at 7.69 µM (top of the series) unless noted
Procedure, shortened: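 Read-out: CCF4 FRET ratio (460 nm/530 nm) after 1 h RT dye loading, used for %activity and AC50 from titration series. Cells: Jurkat NFAT-β-lactamase/M1 line, treated with compound plus 1 uM carbachol for 5 h, 37 °C.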

[5] = Stat Signaling Pathway (AID 446; active = well fitted curve in either direction with a large enough effect, not every such curve was filed as active;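 also: ME-180 cervical cancer cells given 40 pM IL-6 alongside compound; SIE-controlled beta-lactamase reporter measured as 460/530 nm FRET emission ratio; % is scaled to controls: 0 for no effect and ±100 for the full control effect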); details: ME-180 SIE beta-lactamase reporter, IL-6 stimulated, 5 h; at 7.69 µM (top of the series) unless noted
Procedure, shortened: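 Screening format detects activators and inhibitors alike: ME-180 SIE-bla cells stimulated at 40 pM IL-6 for 5 hrs with compound, then dual-emission beta-lactamase read at 405 nm excitation.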

[6] = biological target: Glucocorticoid receptor (Homo sapiens) (UniProt P04150); assay: GR-GFP Redistribution (AID 450;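 active = compounds whose dose series gives a full or clear partial fitted curve of increased nuclear translocation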; also: potency is read from the fitted curve at half-maximal effect); details: U2OS GR-GFP nuclear translocation, laser cytometry, 2 h
[7] = biological target: Glucocorticoid receptor (Homo sapiens) (UniProt P04150); assay: GR-EFC Redistribution (AID 451; calls by dose curve; also: potency is read from the fitted curve at half-maximal effect); details: CHO-K1 GR-EFC translocation, beta-gal luminescence, 2 h
Procedure, shortened: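 Translocation of GR-ED fusion to nuclear EA restores b-gal, read by luminescence after 1 h room-temperature detection. Engineered CHO-K1 biosensor cells, 1,000/well, exposed 2 h at 37 C to titrations up to 46 uM final.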

[8] = biological target: Mitogen-activated protein kinase 10 (Mus musculus) (UniProt Q61831); assay: JNK3 AlphaScreen Assay (AID 530; active = well fitted curve in either direction with a large enough effect, not every such curve was filed as active;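 also: kinase came from lysate of stimulated human HepG2 cells; signal reports phosphorylation of biotinylated GST-cJun 1-79 at Ser73 with 10 µM ATP; % is scaled to controls: 0 for no effect and ±100 for the full control effect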); details: JNK3 lysate, c-Jun phosphorylation; series mostly up to 57.1 µM
Procedure, shortened: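 Compound titrations were preincubated 15 minutes at room temperature with substrate, antibody and pre-activated JNK3-containing HepG2 lysate. Reactions were started with 10 uM ATP and stopped with EDTA-containing bead buffer for AlphaScreen detection.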

[9] = biological target: Cytochrome P450 3A4 (Homo sapiens) (UniProt P08684); assay: qHTS Assay for Activators of Cytochrome P450 3A4 (AID 885); details: recombinant CYP3A4, Luciferin-PPXE luminescence, 60 min; series mostly up to 57.1 µM; also: nearly all actives have a fitted effect of over 65% in size
Procedure, shortened: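 Steps: enzyme/substrate mix dispensed; compound added, 10 min RT; NADPH regeneration solution added, 60 min RT; luciferin detection buffer stops reaction; 20 min later luminescence measured.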

[10] = biological target: Cytochrome P450 2C19 (Homo sapiens) (UniProt P33261); assay: qHTS Assay for Inhibitors and Substrates of Cytochrome P450 2C19 (AID 899); details: recombinant CYP2C19, luciferin-H EGE luminescence; series mostly up to 57.1 µM; also: potency is read from the fitted curve at half-maximal effect; nearly all actives have a fitted effect of over 60% in size
Procedure, shortened: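 5nM enzyme + 10uM Luciferin-H EGE (=KM), 50mM KPO4; cpd pin-transferred, 10 min 37C; NADPH regen, 60 min 37C; stopped w/ luciferin detection reagent, 20 min; luminescence. Normalized to 57uM ketoconazole (AC100).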

[11] = biological target: Dual specificity protein kinase CLK4 (Homo sapiens) (UniProt Q9HAZ1); assay: qHTS Assay for Inhibitors of CDC-like Kinase 4 (Kinase-Glo Assay) (AID 1770); details: recombinant Clk4, Kinase-Glo ATP depletion luminescence; series mostly up to 66.7 µM; also: nearly all actives have a fitted effect of over 65% in size; also: potency is read from the fitted curve at half-maximal effect
Procedure, shortened: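 Substrate mix (RS peptide 100 uM, ATP 1 uM) dispensed, compound pinned in, then Clk4 added to 25 nM final. Incubated 4.5 h at RT; Kinase-Glo reagent added, luminescence read after 5 min.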

[12] = biological target: Dual specificity protein kinase CLK4 (Homo sapiens) (UniProt Q9HAZ1); assay: qHTS Assay for Inhibitors of CDC-like Kinase 4 (ADP-Glo Assay) (AID 1771); details: recombinant CLK4, ADP-Glo luminescence; series mostly up to 80 µM; also: nearly all actives have a fitted effect of over 70% in size; also: potency is read from the fitted curve at half-maximal effect
Procedure, shortened: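 25 nM Clk4 with 100 uM RS repeat peptide and 1 uM ATP (final) in buffer with 2 mM MgCl2, 0.5 mM EGTA, 2.5 mM DTT, 0.01% Triton X-100; 1 h at room temperature; ADP-Glo luminescence for ADP formed.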

[13] = biological target: Dual specificity protein kinase CLK4 (Homo sapiens) (UniProt Q9HAZ1); assay: qHTS Assay for Inhibitors of CDC-like Kinase 4 (ADP-FP Assay) (AID 1795); details: Transcreener ADP fluorescence polarization; series mostly up to 50 µM;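 also: recombinant human CLK4 phosphorylating RS repeat peptide at 1 µM ATP; % is scaled to controls: 0 for no effect and ±100 for the full control effect; nearly all actives have a fitted effect of over 60% in size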
Procedure, shortened: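 Clk4 6.25 nM; RS peptide 100 uM; ATP 1 uM; 25 mM Tris pH 7.5, 10 mM MgCl2; 1 h reaction. ADP detected via antibody/orange tracer FP displacement; TG003 positive control.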

[14] = biological target: Ubiquitin carboxyl-terminal hydrolase 1 (Homo sapiens) (UniProt O94782); assay: Inhibitors of USP1/UAF1: Pilot qHTS (AID 504865); details: purified USP1/UAF1, Ub-rhodamine cleavage fluorescence; series mostly up to 54.9 µM;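 also: rhodamine fluorescence freed from ubiquitin-rhodamine substrate followed over time; top concentration of the series differs between compounds; % is scaled to controls: 0 for no effect and ±100 for the full control effect; nearly all actives have a fitted effect of over 35% in size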
Procedure, shortened: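 In 50mM HEPES pH 7.8 containing 0.5mM EDTA, 1mM TCEP, 0.1 mg/ml BSA and 0.01% Tween-20, 1nM USP1/UAF1 is exposed to compound for 15 min, then Ub-Rho (150nM final) is added and fluorescence is read over time.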

[15] = Primary qHTS for small molecule stabilizers of the endoplasmic reticulum resident proteome: Secreted ER Calcium Modulated Protein (SERCaMP) assay (AID 1508630); details: SH-SY5Y GLuc-SERCaMP (Gaussia luciferase released on ER calcium loss) secretion, thapsigargin, luminescence; series mostly up to 38.4 µM; also: % is scaled to controls: 0 for no effect and ±100 for the full control effect
Procedure, shortened: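 GLuc-SERCaMP-expressing SH-SY5Y cells, pretreated 16 h with compound, are challenged with thapsigargin to empty ER calcium stores; after 4 h, coelenterazine is added directly to the medium and luminescence is imaged.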

[16] = biological target: 3',5'-cyclic-AMP phosphodiesterase 4B (Homo sapiens) (UniProt Q07343); assay: qHTS Assay for Inhibitors of PDE-IV (AID 607; active = well fitted activation curve with a large enough effect in the main read-out, with a control signal flat, not every such curve was filed as active; also: % of control where 0% means no effect); details: HEK293 ACTOne CNG channel cells, membrane potential fluorescence; series mostly up to 22.9 µM
Procedure, shortened: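 The readout is membrane depolarisation from a cAMP-sensing CNG channel, detected with a potential dye at ex 535/em 590. Cells were HEK293-derived (endogenous PDE-IV) at 1000 cells/well, titrated up to 22.9 uM final.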

[17] = biological target: Cytochrome P450 3A4 (Homo sapiens) (UniProt P08684); assay: qHTS Assay for Inhibitors and Substrates of Cytochrome P450 3A4 (AID 884); details: recombinant CYP3A4, Luciferin-PPXE luminescence; series mostly up to 57.1 µM; also: potency is read from the fitted curve at half-maximal effect; nearly all actives have a fitted effect of over 50% in size
Procedure, shortened: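 20 nM human CYP3A4 with 25 uM Luciferin-PPXE (at KM) in 200 mM KPO4, preincubated 10 min with compound; NADPH regeneration started a 60 min RT reaction. Luciferin detected by luminescence, normalized to 57 uM ketoconazole as full inhibition.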

Sequence of 3',5'-cyclic-AMP phosphodiesterase 4B (Homo sapiens) (Q07343 whole entry, looked up): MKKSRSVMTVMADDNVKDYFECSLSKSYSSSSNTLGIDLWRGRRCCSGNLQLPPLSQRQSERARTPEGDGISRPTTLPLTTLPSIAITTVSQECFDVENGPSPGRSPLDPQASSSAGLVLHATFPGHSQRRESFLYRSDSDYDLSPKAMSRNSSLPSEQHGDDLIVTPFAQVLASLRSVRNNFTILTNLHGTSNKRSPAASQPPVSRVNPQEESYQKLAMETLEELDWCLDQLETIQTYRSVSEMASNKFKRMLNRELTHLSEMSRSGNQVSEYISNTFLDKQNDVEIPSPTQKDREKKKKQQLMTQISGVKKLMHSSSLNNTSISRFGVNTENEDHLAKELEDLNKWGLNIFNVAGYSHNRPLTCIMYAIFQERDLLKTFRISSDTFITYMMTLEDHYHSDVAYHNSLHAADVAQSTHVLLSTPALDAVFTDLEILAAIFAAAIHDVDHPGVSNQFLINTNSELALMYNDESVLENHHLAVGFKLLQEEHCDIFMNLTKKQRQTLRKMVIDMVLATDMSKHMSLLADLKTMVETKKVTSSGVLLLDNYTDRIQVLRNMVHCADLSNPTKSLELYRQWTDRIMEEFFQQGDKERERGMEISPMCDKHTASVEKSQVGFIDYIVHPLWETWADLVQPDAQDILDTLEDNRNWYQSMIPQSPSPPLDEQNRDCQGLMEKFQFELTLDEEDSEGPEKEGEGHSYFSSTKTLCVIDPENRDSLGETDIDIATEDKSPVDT
Sequence of Cytochrome P450 2C19 (Homo sapiens) (P33261 whole entry, looked up): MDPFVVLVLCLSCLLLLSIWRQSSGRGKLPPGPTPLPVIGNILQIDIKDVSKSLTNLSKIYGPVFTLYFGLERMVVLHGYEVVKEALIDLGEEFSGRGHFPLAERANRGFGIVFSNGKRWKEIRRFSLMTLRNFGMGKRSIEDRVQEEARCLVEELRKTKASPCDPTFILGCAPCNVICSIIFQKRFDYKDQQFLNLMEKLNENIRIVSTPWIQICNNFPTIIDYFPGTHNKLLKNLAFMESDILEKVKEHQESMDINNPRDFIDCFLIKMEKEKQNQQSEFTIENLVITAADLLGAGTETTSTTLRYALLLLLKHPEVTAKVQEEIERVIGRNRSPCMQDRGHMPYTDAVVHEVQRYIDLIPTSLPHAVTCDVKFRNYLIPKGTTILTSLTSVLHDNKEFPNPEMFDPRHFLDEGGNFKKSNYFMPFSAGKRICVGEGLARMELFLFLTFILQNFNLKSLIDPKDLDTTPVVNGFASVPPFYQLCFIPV
Sequence of Glucocorticoid receptor (Homo sapiens) (P04150 whole entry, looked up, the tested form may be a part): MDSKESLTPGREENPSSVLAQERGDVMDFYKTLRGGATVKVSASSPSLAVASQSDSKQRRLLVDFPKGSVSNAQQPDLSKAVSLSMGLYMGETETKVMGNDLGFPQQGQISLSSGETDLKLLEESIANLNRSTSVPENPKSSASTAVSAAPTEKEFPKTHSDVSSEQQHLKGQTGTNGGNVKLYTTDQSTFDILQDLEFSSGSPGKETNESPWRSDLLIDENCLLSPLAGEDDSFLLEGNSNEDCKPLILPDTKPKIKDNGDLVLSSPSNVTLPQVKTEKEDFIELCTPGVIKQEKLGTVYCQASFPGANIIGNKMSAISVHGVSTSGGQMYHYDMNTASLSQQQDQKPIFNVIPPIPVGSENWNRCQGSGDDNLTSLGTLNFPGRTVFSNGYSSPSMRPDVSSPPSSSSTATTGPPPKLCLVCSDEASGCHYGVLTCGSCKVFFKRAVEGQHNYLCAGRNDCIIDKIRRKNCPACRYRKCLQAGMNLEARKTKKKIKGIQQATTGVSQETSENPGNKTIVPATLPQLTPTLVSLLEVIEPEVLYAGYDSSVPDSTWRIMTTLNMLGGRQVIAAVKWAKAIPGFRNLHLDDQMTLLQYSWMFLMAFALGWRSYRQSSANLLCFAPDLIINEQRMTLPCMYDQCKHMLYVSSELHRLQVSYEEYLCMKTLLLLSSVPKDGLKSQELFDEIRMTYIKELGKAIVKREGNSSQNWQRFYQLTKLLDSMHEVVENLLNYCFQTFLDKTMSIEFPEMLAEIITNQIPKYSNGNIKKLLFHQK
Sequence of Cytochrome P450 3A4 (Homo sapiens) (P08684 whole entry, looked up): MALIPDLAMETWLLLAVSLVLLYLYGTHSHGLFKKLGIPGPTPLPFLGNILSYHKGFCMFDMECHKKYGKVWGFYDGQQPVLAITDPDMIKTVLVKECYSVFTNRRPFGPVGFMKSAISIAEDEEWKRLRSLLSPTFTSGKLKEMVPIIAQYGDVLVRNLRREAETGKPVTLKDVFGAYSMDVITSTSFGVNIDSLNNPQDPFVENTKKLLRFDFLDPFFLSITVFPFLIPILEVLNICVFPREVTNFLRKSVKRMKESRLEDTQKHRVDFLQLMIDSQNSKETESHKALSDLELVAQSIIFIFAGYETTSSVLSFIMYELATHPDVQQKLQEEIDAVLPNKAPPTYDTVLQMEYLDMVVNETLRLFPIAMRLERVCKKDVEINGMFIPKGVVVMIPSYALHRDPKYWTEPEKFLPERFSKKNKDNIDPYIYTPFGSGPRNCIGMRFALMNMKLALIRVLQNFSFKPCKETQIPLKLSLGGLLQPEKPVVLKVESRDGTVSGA
Sequence of Dual specificity protein kinase CLK4 (Homo sapiens) (Q9HAZ1 whole entry, looked up): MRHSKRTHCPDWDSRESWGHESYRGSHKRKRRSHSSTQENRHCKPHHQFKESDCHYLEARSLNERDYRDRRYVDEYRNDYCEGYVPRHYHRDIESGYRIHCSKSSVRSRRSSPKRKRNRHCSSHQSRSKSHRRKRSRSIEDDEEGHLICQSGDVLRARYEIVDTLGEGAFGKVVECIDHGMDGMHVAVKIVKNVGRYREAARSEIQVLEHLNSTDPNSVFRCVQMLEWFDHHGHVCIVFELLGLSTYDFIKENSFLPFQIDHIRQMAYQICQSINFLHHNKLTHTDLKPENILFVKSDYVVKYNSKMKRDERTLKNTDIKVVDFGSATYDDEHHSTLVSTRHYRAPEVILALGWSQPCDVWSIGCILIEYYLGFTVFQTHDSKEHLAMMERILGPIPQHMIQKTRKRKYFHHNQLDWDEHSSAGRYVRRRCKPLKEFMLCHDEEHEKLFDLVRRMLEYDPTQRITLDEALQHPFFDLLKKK
Sequence of Ubiquitin carboxyl-terminal hydrolase 1 (Homo sapiens) (O94782 whole entry, looked up): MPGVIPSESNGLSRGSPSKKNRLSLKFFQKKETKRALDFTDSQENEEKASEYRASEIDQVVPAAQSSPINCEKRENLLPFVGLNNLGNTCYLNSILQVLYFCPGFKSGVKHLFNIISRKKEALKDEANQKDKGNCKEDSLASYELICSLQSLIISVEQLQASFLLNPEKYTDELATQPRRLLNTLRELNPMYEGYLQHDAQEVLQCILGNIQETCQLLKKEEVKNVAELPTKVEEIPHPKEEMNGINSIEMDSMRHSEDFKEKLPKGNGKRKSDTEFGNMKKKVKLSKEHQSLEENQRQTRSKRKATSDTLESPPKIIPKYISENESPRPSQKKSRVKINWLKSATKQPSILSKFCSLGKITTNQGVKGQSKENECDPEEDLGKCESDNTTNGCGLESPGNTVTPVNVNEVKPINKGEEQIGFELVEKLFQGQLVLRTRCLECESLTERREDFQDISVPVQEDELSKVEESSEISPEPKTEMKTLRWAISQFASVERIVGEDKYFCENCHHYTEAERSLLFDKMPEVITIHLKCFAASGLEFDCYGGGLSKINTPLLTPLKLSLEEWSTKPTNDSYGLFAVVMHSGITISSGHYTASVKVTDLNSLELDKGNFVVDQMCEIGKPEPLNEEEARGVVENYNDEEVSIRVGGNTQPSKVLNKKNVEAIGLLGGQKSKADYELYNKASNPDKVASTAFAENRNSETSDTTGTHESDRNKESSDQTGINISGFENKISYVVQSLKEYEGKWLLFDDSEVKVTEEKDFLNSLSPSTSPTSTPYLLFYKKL
Sequence of Cytochrome P450 1A2 (Homo sapiens) (P05177 whole entry, looked up): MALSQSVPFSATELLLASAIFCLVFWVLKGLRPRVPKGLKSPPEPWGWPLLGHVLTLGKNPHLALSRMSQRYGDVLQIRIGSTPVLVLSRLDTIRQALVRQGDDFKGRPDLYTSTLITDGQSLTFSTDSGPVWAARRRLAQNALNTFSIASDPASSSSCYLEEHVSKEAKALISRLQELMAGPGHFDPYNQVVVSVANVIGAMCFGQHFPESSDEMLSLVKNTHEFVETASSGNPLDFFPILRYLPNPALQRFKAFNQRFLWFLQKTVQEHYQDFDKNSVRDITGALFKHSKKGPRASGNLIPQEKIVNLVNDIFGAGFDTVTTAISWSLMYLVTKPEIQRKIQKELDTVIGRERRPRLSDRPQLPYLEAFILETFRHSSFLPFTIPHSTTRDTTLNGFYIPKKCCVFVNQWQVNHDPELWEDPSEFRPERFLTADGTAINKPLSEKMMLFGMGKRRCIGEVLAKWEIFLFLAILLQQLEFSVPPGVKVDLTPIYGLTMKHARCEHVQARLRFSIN
Sequence of Lysosomal acid glucosylceramidase (Homo sapiens) (P04062 whole entry, looked up): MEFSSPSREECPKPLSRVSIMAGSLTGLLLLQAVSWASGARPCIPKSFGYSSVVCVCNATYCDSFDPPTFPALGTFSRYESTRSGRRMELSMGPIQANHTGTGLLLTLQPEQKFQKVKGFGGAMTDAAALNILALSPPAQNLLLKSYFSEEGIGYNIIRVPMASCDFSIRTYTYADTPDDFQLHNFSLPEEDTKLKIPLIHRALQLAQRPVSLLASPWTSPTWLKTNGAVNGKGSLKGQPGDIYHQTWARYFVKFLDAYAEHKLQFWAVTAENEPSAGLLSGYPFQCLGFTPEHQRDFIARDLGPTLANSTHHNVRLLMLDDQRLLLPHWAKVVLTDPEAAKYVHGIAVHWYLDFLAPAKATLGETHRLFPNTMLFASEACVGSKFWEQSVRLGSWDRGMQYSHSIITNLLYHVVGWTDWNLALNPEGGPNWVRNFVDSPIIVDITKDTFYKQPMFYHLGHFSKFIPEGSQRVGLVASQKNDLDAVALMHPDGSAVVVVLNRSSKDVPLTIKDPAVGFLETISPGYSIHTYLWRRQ

CN(Cc1ccco1)c1ncnc2ccc(-c3ccccc3C#N)cc12
active: Potency [3] 1 µM | Potency [10] 1.26 µM | Potency [11] 11.2 µM | Potency [12] 7.08 µM
inactive: Potency [1] > 11.4 µM | activity change, negative = inhibition [2] -26.1% | activity change, negative = inhibition [4] 7.18% | activity, negative = inhibition [5] 14.4% | Potency [6] > 46 µM | Potency [7] > 46 µM | Potency [8] | Potency [9] | Potency [13] | Potency [14] | outcome [15]

Cc1nc2cncnc2n(Cc2ccc(F)cc2)c1=O
inactive: Potency [1] > 11.4 µM | activity change, negative = inhibition [2] -6.19% | activity change, negative = inhibition [4] 9.35% | activity, negative = inhibition [5] -9.93% | Potency [6] > 9.22 µM | Potency [7] > 46 µM | Potency [8] | Potency [16] | Potency [9] | Potency [11] | Potency [12] | Potency [13] | Potency [14] | outcome [15]
active: Potency [3] 10 µM

COc1ccccc1CCn1c(=O)c(CCc2ccccc2)nc2cncnc21
inactive: Potency [1] > 11.4 µM | activity change, negative = inhibition [2] -16% | activity change, negative = inhibition [4] -21.1% | activity, negative = inhibition [5] -8.11% | Potency [6] > 9.22 µM | Potency [7] > 46 µM | Potency [8] | Potency [11] | Potency [12] | Potency [13] | Potency [14] | outcome [15]
active: Potency [3] 7.94 µM | Potency [17] 3.16 µM | Potency [10] 3.16 µM

CS(=O)(=O)Nc1cccc(-c2cncnc2NCc2cccnc2)c1
active: Potency [3] 15.8 µM | Potency [10] 3.16 µM
inactive: Potency [1] > 11.4 µM | activity change, negative = inhibition [2] 10.9% | activity change, negative = inhibition [4] -3.98% | activity, negative = inhibition [5] -1.28% | Potency [6] > 46 µM | Potency [7] > 46 µM | Potency [8] | Potency [16] | Potency [9] | Potency [11] | Potency [12] | Potency [13] | Potency [14] | outcome [15]

CCNc1ncc2nc(-c3ccc(OC)cc3)c(=O)n(CCC#N)c2n1
active: Potency [3] 10 µM
inactive: Potency [1] > 11.4 µM | activity change, negative = inhibition [2] -5.2% | activity change, negative = inhibition [4] -15.6% | activity, negative = inhibition [5] -7.35% | Potency [6] > 9.22 µM | Potency [7] > 46 µM | Potency [8] | Potency [16] | Potency [9] | Potency [11] | Potency [12] | Potency [13] | Potency [14] | outcome [15]

COc1ccc(-c2nc3cnc(N(C)C)nc3n(C[C@H]3CCCO3)c2=O)cc1
active: Potency [3] 3.16 µM
inactive: Potency [1] > 11.4 µM | activity change, negative = inhibition [2] 1.23% | activity change, negative = inhibition [4] -3.89% | activity, negative = inhibition [5] 2.75% | Potency [6] > 9.22 µM | Potency [7] > 46 µM | Potency [9] | Potency [11] | Potency [12] | Potency [13] | Potency [14] | outcome [15]
